High-throughput results: PubChem, National Center for Advancing Translational Sciences (NCATS)
Hits are enriched below; roughly 10% of the tested compounds scored in any of these assays.
JMJD2A Tudor inh = inhibitors of human JMJD2A Tudor domain. AlphaScreen JMJD2A-Tudor / H3K4me3 peptide binding. Potency, µM (doses to about 114 µM), inactives show top-dose activity change, negative = inhibition, usual class: inhibitors. 4.4% of 390,000 active. AID 504339; further: potency means the concentration at half of the fitted maximal effect; on the % scale 0 is the no-effect control and ±100 the full control effect; nearly all actives have a fitted effect of over 50% in size
HP1b chromo inh = inhibitors of HP1-beta chromodomain binding to methylated histone tails. AlphaScreen HP1-beta / biotin-H3K9me3 peptide binding. P83916. Potency, µM (series often up to 114 µM), for the others: top-dose activity change, negative = inhibition, most hits filed as inhibitors. 0.56% of 390,000 active; further: potency means the concentration at half of the fitted maximal effect; nearly all actives have a fitted effect of over 70% in size
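Compound inhibition of the preformed complex between 50 nM HP1-beta and 50 nM biotinylated H3K9me3 peptide was read by AlphaScreen. Buffer was PBS pH 7.4 with 0.01% Tween-20. Incubations ran 30 min at room temperature, with 10 ug/mL donor/acceptor beads.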
BAZ2B block = blocks human BAZ2B; Q9UIF8; AlphaScreen BAZ2B-H3K14Ac peptide displacement; Potency, µM (highest dose often 114 µM), for the others: top-dose activity change, negative = inhibition, usual class: inhibitors; 4.4% of 360,000 active; further: potency means the concentration at half of the fitted maximal effect; on the % scale 0 is the no-effect control and ±100 the full control effect; nearly all actives have a fitted effect of over 60% in size
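AlphaScreen displacement: compounds (up to 110uM) incubated 30 min at room temperature with a preformed 50 nM BAZ2B/50 nM biotinylated H3K14Ac peptide complex in PBS pH 7.4 with Tween-20. Donor and acceptor beads at 10 ug/mL final added, 20 min light-protected before reading.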
Six1-Eya2 inh = blocks human Six1 binding to Eya2. AlphaScreen GST-Six1/His-Eya2 binding, biochemical; hits give low values. AID 651725. activity change, % (test concentration not listed). 0.56% of 360,000 active; in the data active means activity change below about -65%; inconclusive means mostly about -30% to -63%; further: on the % scale 0 is the no-effect control and ±100 the full control effect
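Homogeneous AlphaScreen proximity assay pairing GST-Six1 with His-tagged Eya2 (added as 5X mix: 250 nM and 500 nM) in 50 mM Tris pH 8.0, 300 mM NaCl, 1 mM TCEP. Glutathione donor and nickel acceptor beads; 1 h, 37 °C, dark.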
G9a block = inhibitors of human histone lysine methyltransferase G9a; Q96KQ7; G9a H3K9 monomethylation, AlphaScreen, 2 h; Potency, µM (doses to about 102 µM), without a hit: top-dose activity, negative = inhibition, most hits filed as inhibitors; 8.8% of 350,000 active; further: potency means the concentration at half of the fitted maximal effect; on the % scale 0 is the no-effect control and ±100 the full control effect; nearly all actives have a fitted effect of over 75% in size
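G9a (20 nM) was preincubated 15 min with compound, then reacted 2 h at room temperature with 500 nM biotin-H3K9 peptide and 20 µM SAM. Monomethyl-H3K9 detected by AlphaScreen using anti-H3K9me1 antibody.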
CtBP-E1A inh = CtBP/E1A binding inhibition; 0.49% of 340,000 active; AID 651724; activity change, % (test concentration not listed); AlphaScreen GST-E1A/His-CtBP binding, 1536-well; hits give low values; in the data active means activity change below about -65%; inconclusive means mostly about -30% to -63%; further: on the % scale 0 is the no-effect control and ±100 the full control effect
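In 5 uL wells, 23 nL compound meets equimolar GST-E1A and His-CtBP (5X stock 125 nM each) for 2 h, 37 °C. Beads (5X, 50 ug/mL) then 1 h, 37 °C, dark.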
* marks the source's active call; other numbers are inactive results; u = inconclusive; x = no result shown; [ ] = another dose, or the depositor's remark. Unless noted, the call rests on the fitted dose curve; in most records, active means well fitted inhibition curve with a large enough effect; inconclusive means small, poorly fitted or top-dose-only effect; inactive means no such curve, though single readings can be large or run the other way.

SMILES	JMJD2A Tudor inh	HP1b chromo inh	BAZ2B block	Six1-Eya2 inh	G9a block	CtBP-E1A inh
Oc1c(N=NC(=S)Nc2ccccc2F)c2ccccc2n1Cc1ccccc1	u	u	u	-20	18µM*	-19
COc1ccc(-c2nnc(SCC(=O)Nc3cc(C)on3)n2N)cc1OC	-17%	37%	-5%	3	50µM*	-4
Nc1c(C(=O)O)cnc2c(-c3ccc(Cl)cc3)cnn12	28µM*	-4%	28µM*	-22	u	-20
CSCCC(NC(=O)c1ccccc1Cl)C(=O)N1CCCCC1 (centres undefined)	-6%	18%	12%	7	-17%[12.7 µM]	x
CC(=O)N(\C=C/C=C/C=C1\Sc2ccccc2C1=O)c1ccccc1	7.9µM*	13µM*	7.1µM*	-13	10µM*	14
COc1ccc(S(=O)(=O)O)cc1P(=O)(c1ccccc1)c1ccccc1	-17%	16%	-13%	4	3%	0
O=C(CSc1nccn1-c1ccc(F)cc1)Nc1nc2ccccc2s1	-10%	3%[57 µM]	-7%	x	-5%[59 µM]	x
COC(=O)c1[nH]c2ccc(Br)cc2c1NC(=O)CN1CCCc2ccccc21	-26%	32%	-6%[57.1 µM]	-17	-24%[59 µM]	-15
CCCCN1CC(c2nc3ccccc3n2CCCCOc2ccc(C)c(C)c2)CC1=O (centres undefined)	-13%	24%	-12%	x	-36%[59 µM]	x
COc1cc(NC(=O)c2nn(C)c3c2COc2ccccc2-3)cc(OC)c1OC	3%	59%	5%	x	u	x
COCCNC(=S)N/N=C(\C)CCc1ccc2c(c1)OCO2	-30%	-4%	-39%	-9	50µM*	5
CC1(c2ccc(Cl)cc2)NC(=S)N2C1NC(=S)N2c1ccccc1 (centres undefined)	-30%	27%	50µM*	-5	-113%[59 µM]	-6
CCOC(=O)C1CCN(Cc2cc(Cl)c3ccccc3c2O)CC1	-21%	-9%	u	-8	45µM*	0
CCOC(=O)CSc1nc2ccc(NC(=O)c3ccc(F)cc3)cc2s1	-6%	39%	u	x	-34%[59 µM]	x
COc1ccc(C(=O)NC(=S)NNC(=O)c2ccc(NC(=O)C(C)C)cc2)cc1	u	-28%	3%	-22	4.5µM*	1
c1cncc(-c2csc(NCc3ccco3)n2)c1	u	0%	-38%	-2	13%[12.7 µM]	-12
Cc1ccc(OCCNCc2ccccc2)c(C)c1	1µM*	u	u	3	14µM*	4
O=C1/C(=N\S(=O)(=O)c2cccs2)C([n+]2ccccc2)=C([O-])c2ccccc21	-3%	28%	u	6	1%[59 µM]	x
O=C(NCCc1ccccc1)c1ccc(-c2ccccc2C(F)(F)F)o1	25%	37%	-4%	-4	50µM*	-2
CCCc1sc(N)nc1-c1ccc(C)cc1	u	-36%	u	-3	56µM*	-1
COc1ccc(NS(=O)(=O)c2cccc3ccccc23)cc1	-11%	4%	x	11	x	9
COc1ccc(-n2nnnc2SCC(=O)NCCc2ccccc2)cc1OC	-3%	32%	u	0	22µM*	-10
COCCCNC(=O)CN1C(=O)c2c(c3ccccc3n2C)C1c1ccc(OC)cc1 (centres undefined)	6%	37%	-16%	x	2%[59 µM]	x
COC(=O)c1c(-c2cccs2)csc1NC(=O)c1ccc(C)cc1	-28%	-23%	u	x	u	x
Cc1cc(C)n2nc(C(=O)NNC(=O)c3ccc(Cl)cc3)nc2n1	-20%	29%	89µM*	4	u	1
SMILES	JMJD2A Tudor inh	HP1b chromo inh	BAZ2B block	Six1-Eya2 inh	G9a block	CtBP-E1A inh
COc1ccc(C(=O)/C=C2\C(=O)Nc3ccc(Br)cc32)cc1	u	-12%	x	-2	x	5
CCOc1cc(/C=C2\C(=O)NN(c3ccccc3)C2=O)cc([N+](=O)[O-])c1O	50µM*	40µM*	u	-8	32µM*	-7
N#C/C(=C(\O)c1ccco1)c1ccccn1	u	37%	-6%	-16	u	-4
COc1ccc(CCNc2oc(-c3ccccc3OC)nc2C#N)cc1	u	-23%	u	u	u	-20
CCOc1ccc(-n2c(-c3ccccc3)nnc2-c2ccccc2)cc1	5%	2%	0%	7	9%	-3
O=C(Nc1ccccc1NC(=O)NC1CCCCC1)NC1CCCCC1	-8%	16%	12%	1	-1%[59 µM]	3
CCOc1ccc(NC(=O)c2ccccn2)cc1	16µM*	18%	8%	6	-4%[59 µM]	-5
CC(C)(C)C(=O)NC(=S)N1CCc2ccccc21	-29%	-22%[57 µM]	u	3	20µM*	x
CCCOC(=S)N/C(=N\S(=O)(=O)c1ccccc1)c1ccccc1	-18%	-26%	7%	2	10µM*	2
O=C(O)c1cccc([N+](=O)[O-])c1C(=O)Nc1nc2ccccc2s1	3%	12%	-14%	-15	79µM*	x
COc1ccc(Br)cc1S(=O)(=O)NNC(=O)c1c(C)nc2ccccn12	-5%[11.4 µM]	20%	-20%	-2	79µM*	x
Cc1cccc(N2CCN(C(=O)c3ccc(N4CCCC4=O)cc3)CC2C)c1 (centres undefined)	-26%	46%	-30%	-5	38%[0.501 µM]	1
N#Cc1ccc(CSc2nnc3[nH]c(=O)cc(N)n23)cc1	2%	16%	-22%	-9	22µM*	-19
CCOc1cc(N2CCOCC2)c(OCC)cc1NC(=O)Cc1cccc(OC)c1	u	-17%	u	-3	50µM*	-7
CCOc1cccc(-c2nc3ccccc3c(=O)o2)c1	162%	127%	2%	x	12%[59 µM]	x
COC(=O)CSCc1nc2ccccc2[nH]c1=O	-23%	21%	-20%	4	20µM*	-15
COc1ccccc1Cc1nc2ccccc2nc1SCC(=O)N1CCN(c2ccccc2)CC1	-23%	0%[57 µM]	u	x	-20%[59 µM]	x
Cn1c(=O)c2[nH]c(CNCc3ccccc3Cl)nc2n(C)c1=O	-12%	30%	46%	-18	79%[59 µM]	-18
CSc1nc(N)c2ncn([C@@H]3O[C@H](COP(=O)(O)OP(=O)(O)O)C(O)[C@H]3O)c2n1 (some centres undefined)	x	x	x	x	9.5µM*	x
O=C(O)c1ccc2cccc(O)c2n1	-6%	33%	u	-15	x	-20
